In all, about 5,500 compounds went through this assay and about 2,000 (36%) were called active. About 18% were inconclusive and are not listed. Cut-off read from the data, not from the text of the source: active = normalized growth mostly below about 0.91 (no sharp cut-off); inconclusive = no clear call, values can overlap the other calls; inactive = mostly above about 0.92. This is one part of the list.
Assay: chemical genetic growth profiling, strain panel (AID 1159580);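 note: tested at 20 µM; growth read once vehicle control cultures reached saturation at 30 °C; 1 = growth at the plate median or of vehicle wells; lower values mean less growth of the strain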
Conditions: growth OD

Measured: normalized growth

COc1cc2c(cc1OC)C1C(=O)c3c(cc4c(c3O)C=CC(C)(C)O4)OC1CO2 (configuration not stated)
active: S. cerevisiae deletion strains, locus YGR229C, strain SMI1, stronger effect = lower value 1.3 [resistant] | S. cerevisiae deletion strains, locus YKR001C, strain vps1, stronger effect = lower value 0.724
inactive: S. cerevisiae deletion strains, locus YBR021W, strain FUR4, stronger effect = lower value 1 | S. cerevisiae deletion strains, locus YBR229C, strain ROT2, stronger effect = lower value 1.02 | S. cerevisiae deletion strains, locus YCL029C, strain bik1, stronger effect = lower value 1.03 | S. cerevisiae deletion strains, locus YDL035C, strain GPR1, stronger effect = lower value 1.03 | S. cerevisiae deletion strains, locus YDL074C, strain BRE1, stronger effect = lower value 1.13 | S. cerevisiae deletion strains, locus YDL101C, strain DUN1, stronger effect = lower value 1.01 | S. cerevisiae deletion strains, locus YDL134C, strain PPH21, stronger effect = lower value 1 | S. cerevisiae deletion strains, locus YDL185W, strain tfp1, stronger effect = lower value 1.02 | S. cerevisiae deletion strains, locus YDL192W, strain arf1, stronger effect = lower value 0.996 | S. cerevisiae deletion strains, locus YDR101C, strain arx1, stronger effect = lower value 0.99 | S. cerevisiae deletion strains, locus YDR162C, strain NBP2, stronger effect = lower value 1.03 | S. cerevisiae deletion strains, locus YDR318W, strain mcm21, stronger effect = lower value 1.02 | S. cerevisiae deletion strains, locus YDR388W, stronger effect = lower value 1.02 | S. cerevisiae deletion strains, locus YDR502C, strain sam2, stronger effect = lower value 1.02 | S. cerevisiae deletion strains, locus YER110C, stronger effect = lower value 1.02 | S. cerevisiae deletion strains, locus YER155C, strain BEM2, stronger effect = lower value 1.04 | S. cerevisiae deletion strains, locus YER167W, strain BCK2, stronger effect = lower value 1.01 | S. cerevisiae deletion strains, locus YGL078C, strain dbp3, stronger effect = lower value 1.01 | S. cerevisiae deletion strains, locus YGL086W, strain mad1, stronger effect = lower value 1.01 | S. cerevisiae deletion strains, locus YGL248W, strain PDE1, stronger effect = lower value 1.03 | S. cerevisiae deletion strains, locus YGR135W, strain pre9, stronger effect = lower value 1.06 | S. cerevisiae deletion strains, locus YGR252W, strain gcn5, stronger effect = lower value 1.08 | S. cerevisiae deletion strains, locus YHR079C, strain IRE1 (second series), stronger effect = lower value 1.02 | S. cerevisiae deletion strains, locus YHR094C, strain hxt1, stronger effect = lower value 1.03 | S. cerevisiae deletion strains, locus YHR129C, strain ARP1, stronger effect = lower value 1.02 | S. cerevisiae deletion strains, locus YHR200W, strain rpn10, stronger effect = lower value 1.02 | S. cerevisiae deletion strains, locus YIL066C, strain RNR3, stronger effect = lower value 1 | S. cerevisiae deletion strains, locus YIL073C, strain SPO22, stronger effect = lower value 1.28 | S. cerevisiae deletion strains, locus YIL125W, strain kgd1, stronger effect = lower value 1 | S. cerevisiae deletion strains, locus YIR030C, strain dcg1, stronger effect = lower value 1.02 | S. cerevisiae deletion strains, locus YJL095W, strain BCK1, stronger effect = lower value 1.05 | S. cerevisiae deletion strains, locus YJL134W, strain LCB3, stronger effect = lower value 1.01 | S. cerevisiae deletion strains, locus YJL168C, strain set2, stronger effect = lower value 1.03 | S. cerevisiae deletion strains, locus YJL187C, strain SWE1 (second series), stronger effect = lower value 1.01 | S. cerevisiae deletion strains, locus YKL009W, strain mrt4, stronger effect = lower value 1.04 | S. cerevisiae deletion strains, locus YKL068W, stronger effect = lower value 1.01 | S. cerevisiae deletion strains, locus YKL085W, strain MDH1 (second series), stronger effect = lower value 1.01 | S. cerevisiae deletion strains, locus YKL085W, strain MDH1, stronger effect = lower value 1.01 | S. cerevisiae deletion strains, locus YKL190W, strain CNB1, stronger effect = lower value 1 | S. cerevisiae deletion strains, locus YLR039C, strain RIC1, stronger effect = lower value 0.992 | S. cerevisiae deletion strains, locus YLR058C, strain SHM2, stronger effect = lower value 1.01 | S. cerevisiae deletion strains, locus YLR102C, strain apc9, stronger effect = lower value 1.02 | S. cerevisiae deletion strains, locus YLR262C, strain YPT6, stronger effect = lower value 0.991 | S. cerevisiae deletion strains, locus YLR268W, strain sec22, stronger effect = lower value 1.02 | S. cerevisiae deletion strains, locus YLR342W, strain FKS1 (second series), stronger effect = lower value 0.961 | S. cerevisiae deletion strains, locus YLR371W, strain rom2, stronger effect = lower value 1.03 | S. cerevisiae deletion strains, locus YLR418C, strain cdc73, stronger effect = lower value 1.13 | S. cerevisiae deletion strains, locus YML016C, strain PPZ1, stronger effect = lower value 0.996 | S. cerevisiae deletion strains, locus YML032C, strain rad52, stronger effect = lower value 0.998 | S. cerevisiae deletion strains, locus YML124C, strain tub3, stronger effect = lower value 1.02 | S. cerevisiae deletion strains, locus YMR078C, strain ctf18, stronger effect = lower value 1.02 | S. cerevisiae deletion strains, locus YMR223W, strain ubp8, stronger effect = lower value 1.01 | S. cerevisiae deletion strains, locus YMR307W, strain GAS1, stronger effect = lower value 1.18 | S. cerevisiae deletion strains, locus YNL067W, strain RPL9B, stronger effect = lower value 1.01 | S. cerevisiae deletion strains, locus YNL153C, strain GIM3, stronger effect = lower value 1.04 | S. cerevisiae deletion strains, locus YNL233W, strain BNI4, stronger effect = lower value 1.06 | S. cerevisiae deletion strains, locus YNL250W, strain rad50, stronger effect = lower value 1.05 | S. cerevisiae deletion strains, locus YNL271C, strain bni1, stronger effect = lower value 1.01 | S. cerevisiae deletion strains, locus YNL298W, strain CLA4, stronger effect = lower value 1 | S. cerevisiae deletion strains, locus YNL307C, strain MCK1, stronger effect = lower value 1.03 | S. cerevisiae deletion strains, locus YNR052C, strain pop2, stronger effect = lower value 1.04 | S. cerevisiae deletion strains, locus YOL012C, strain htz1 0.98 | S. cerevisiae deletion strains, locus YOL147C, strain pex11, stronger effect = lower value 1.01 | S. cerevisiae deletion strains, locus YOR061W, strain CKA2, stronger effect = lower value 1 | S. cerevisiae deletion strains, locus YOR069W, strain VPS5, stronger effect = lower value 1.01 | S. cerevisiae deletion strains, locus YOR136W, strain idh2, stronger effect = lower value 1.06 | S. cerevisiae deletion strains, locus YOR144C, strain elg1, stronger effect = lower value 1.01 | S. cerevisiae deletion strains, locus YOR184W, strain ser1, stronger effect = lower value 0.99 | S. cerevisiae deletion strains, locus YOR316C, strain cot1, stronger effect = lower value 1.02 | S. cerevisiae deletion strains, locus YPR119W, strain clb2, stronger effect = lower value 1.02 | S. cerevisiae deletion strains, locus YPR141C, strain kar3, stronger effect = lower value 1 | S. cerevisiae deletion strains, locus YPR163C, strain tif3, stronger effect = lower value 1.03 | S. cerevisiae deletion strains, locus YPR167C, strain met16, stronger effect = lower value 1.01 | S. cerevisiae deletion strains, strain wtn01, stronger effect = lower value 0.989 | S. cerevisiae strains, strain wild type, stronger effect = lower value 1.02
